PubChem BioAssay (Tox21)
Inconclusive results are not listed. Unmarked numbers belong to inactive results. Active and inactive are the calls of the source. Calls come from the whole dose curve; as a rule, active = well fitted activation curve with a large enough effect in the repeat runs; inconclusive = weak or mixed curves, or effect the other way; inactive = no such curve, though single readings can be large or run the other way.

assay: qHTS assay to identify small molecule agonists of the estrogen related receptor signaling pathway with the pleiotropic PPARgamma coactivator (PGC) from Tox21 10K library (AID 1224842); details: PGC/ERR reporter cell line, luciferase ONE-Glo, 18 h; series mostly up to 92.4 µM; activation: at the top concentration; note: nearly all actives have a fitted effect of over 15% in size
Method in brief: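 Luminescence from One-Glo (30 min, room temperature) measured after PGC/ERR cells had 18 h at 37 C with pinned compound (23 nL in DMSO). Cells had been seeded at 2,000 per well and pre-incubated 6 h.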
% is set by controls: 0 for no effect and ±100 for the full control effect; potency is the fitted concentration of half-maximal effect.

Structure (SMILES) | activation | Potency
Oc1cccc(Cl)c1Cl | -15.6% | –
CCNS(=O)(=O)C(F)(F)C(F)(F)C(F)(F)C(F)(F)C(F)(F)C(F)(F)C(F)(F)C(F)(F)F | -5.45% | –
CN1C(=O)[C@@H](NC(=O)c2cc3ccccc3[nH]2)N=C(c2ccccc2)c2ccccc21 | -11% [at 42.5 µM] | –
ClSC(Cl)(Cl)Cl | 3.05% | –
CCCCCCCCCCCCCCn1cc[n+](C)c1 | – | inactive
Cc1ccn2nc(S(=O)(=O)Nc3c(F)cccc3F)nc2n1 | 0.159% | –
C[C@H]1[C@H](c2ccc(Cl)cc2)SC(=O)N1C(=O)NC1CCCCC1 | -20.5% | –
Oc1ccc2[nH]cc(CCCCN3CC=C(c4ccccc4)CC3)c2c1 | -18.3% [at 42.5 µM] | –
Oc1ccc([C@H]2CNCc3c2ccc(O)c3O)cc1O | 0.511% [at 42.5 µM] | –
CC1(C)C(C=C(Cl)Cl)C1C(=O)OC(C#N)c1ccc(F)c(Oc2ccccc2)c1 (centres undefined) | -9.18% | –
O=Cc1ccccc1 | -0.852% | –
O=C1C2(Cl)C3(Cl)C4(Cl)C(Cl)(Cl)C5(Cl)C3(Cl)C1(Cl)C5(Cl)C24Cl (centres undefined) | – | inactive
Nc1ccccc1-c1ccccc1 | -9.85% | –
C[C@]12C/C(=C/O)C(=O)C[C@@H]1CC[C@@H]1[C@@H]2CC[C@@]2(C)[C@H]1CC[C@]2(C)O | – | inactive
Nc1nc(N)c(N)c(N)n1 | -5.97% | –
C=CC(=O)[O][Sn]([CH2]CCC)([CH2]CCC)[CH2]CCC | -35.4% | –
c1ccc2c(c1)cc1ccc3cccc4ccc2c1c34 | – | 22.1 µM (active)
Brc1cccc(-c2ccccc2)c1 | 1.53% | –
O=[N+]([O-])c1ccc(Cl)c(Cl)c1Cl | -4.87% | –
